# Test results: the supplement of paper PMC10105736
# A number with no mark means an inactive call.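 Rule for the calls: active = MAPPIT score above the 99th percentile of random reference set scores in the same batch; inactive = at or below it.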
# B1: CSN4 (protein)
# chain: MAANYGISTAALRSQLMGLINFTGTHKDQADKYRQLLKTVLTNTGQELIDGLRLFVEAIVNEHVSLVISRQILNDVGSELSKLPDDLSKMLSHFTLEKVNPRVISFEEQVAGIRFHLANIYERNQQWRDAATVLVGIPLETGQKQYSVECKLGTYLKIARLYLEDNDSVQAELFINRASLLQAETNSEELQVLYKVCYARVLDYRRKFIEAAQRYNELSYRKIVDQGERMTALKKALICTVLASAGQQRSRMLATLFKDERCQHLPAYGILEKMYLERIIRRSELQEFEALLQDHQKAATSDGSSILDRAVFEHNLLSASKLYNNITFEELGALLDIPAVKAEKIASQMITEGRMNGHIDQISAIVHFENRELLPQWDRQIQSLCYQVNSIIEKISVAEPDWMDNLN
# B2: TfIIB (protein)
# chain: MASTSRLDNNKVCCYAHPESPLIEDYRAGDMICSECGLVVGDRVIDVGSEWRTFSNEKSGVDPSRVGGPENPLLSGGDLSTIIGPGTGSASFDAFGAPKYQNRRTMSSSDRSLISAFKEISSMADRINLPKTIVDRANNLFKQVHDGKNLKGRSNDAKASACLYIACRQEGVPRTFKEICAVSKISKKEIGRCFKLTLKALETSVDLITTADFMCRFCANLDLPNMVQRAATHIAKKAVEMDIVPGRSPISVAAAAIYMASQASEHKRSQKEIGDIAGVADVTIRQSYKLMYPHAAKLFPEDFKFTTPIDQLPQM
# B3: CG10417 (protein)
# chain: MGAYLSHPKTDKTSTDQFNELLAVGASSMQGWRNSQEDAHNSILNFDNNTSFFAVYDGHGGAEVAQYCADKLPHFLKNLETYKNGQFEVALKEAFLGFDKTLLDPSIVSILKILAGEHNFVDAEADDYEEEDLAELQEESNLPLNEVLEKYKGLPQKKDLDLKSSDHKENFKMRSPYFRGRRAAALAAEATNKAVMDPSAKPDGSSTSAAAAAAALSADGVANSRNPSNVVNPMAGADSNTTTSINDLSTKNAALKDDSVNDQNEGSNGTDFKHTLVSSSNKKLFATGSNDMTELNQSSKNEFTNSSTSKEFERNINSSQDDEFTDDDADYEENDNVKSPDTSSAESSDCTENDDDGDEDGNEDSDEEETDEDQMANDNFCANMIEEPGKDSGCTAVVCLLQGRDLYVANAGDSRCVISRSGQAIEMSIDHKPEDDEEASRIIKAGGRVTLDGRVNGGLNLSRALGDHAYKTNVTLPAEEQMISALPDIKKLIITPEDEFMVLACDGIWNYMSSEEVVEFVRCRLKDNKKLSTICEELFDNCLAPNTMGDGTGCDNMTAVIVQFKKKLQELQSTIPPNQTEDKLLKTSENVSHSLNDQSASKRCASQNADADDEILEKNNSKRLKTDLEQENIKDRTPSPSNQNEDPTQKAIKEVTIIVSSS
# B4: Cp38 (protein)
# chain: MTRSTYIWALAACLIACASANYGSSQGYGPESGSGASDGGADAASAAAAAAGGAGGAGGEYGGANAGAGALESGADAAGVAQAGQSSYGSDQNIPYKPVNTKGNTLTSSITYPQNKGEILIHRPAPIIVKRPPTKVLVNHPPLVVKPAPVVLHKPPAIVLRKVYVKHHPRRVKVEPVFVNVVKPPAEKYFVNENKQGYGQGSQSHGHGHGHGGHGHGHSGHGHGGHGAGPHGPGPHDGGRALPAYASGADSAAASAGYQLLQSGNQGLSALANIAGEREGPYGPAPSHQHYSAGPAGHGGYAAPAY
# B5: emb (protein)
# chain: MATMLTSDEAGKLLDFSQKLDINLLDKIVEVVYTAQGEQLRLAQSILTTLKEHPEAWTRVDSILEYSQNQRTKFYALQILEEVIKTRWKVLPRNQCEGIKKYVVSLIIKTSSDPIVMEQNKVYLNKLNMILVHILKREWPRNWETFISDIVGASKTNESLCMNNMVILKNLSEEVFDFSQGQITQTKAKHLKDTMCSEFSQIFTLCSFVLENSMNAALIHVTLETLLRFLNWIPLGYIFETQQIETLIFKFLSVPMFRNVTLKCLSEIAGLTAANYDENFATLFKDTMVQLEQIVGQNMNMNHVFKHGSDTEQELVLNLAMFLCTFLKEHGKLVEDAKYVDYLNQALMYLVMISEVEDVEVFKICLEYWNSLVEDLYNSEFFHPTLESTKRQQVYPRRRFYAPILSKVRFIMISRMAKPEEVLVVENENGEVVREFMKDTNSINLYKNMRETLVFLTHLDSVDTDRIMTLKLLNQVNGSEFSWKNLNTLCWAIGSISGAFCEEDEKRFLVTVIKDLLGLCEQKKGKDNKAIIASNIMYVVGQYPRFLRAHWKFLKTVVNKLFEFMHETHDGVQDMACDTFIKIAIKCRRYFVTIQPNEACTFIDEILTTMSSIICDLQPQQVHTFYEAVGYMISAQVDQVQQDVLIERYMQLPNQVWDDIISRASKNVDFLKNMTAVKQLGSILKTNVAACKALGHAYVIQLGRIYLDMLNVYKITSENIIQAIEVNGVNVNNQPLIKTMHVVKKETLNLISEWVSRSNDNQLVMDNFIPPLLDAILLDYQRCKVPSAREPKVLSAMAIIVHKLRQHITNEVPKIFDAVFECTLDMINKNFEDFPQHRLSFYELLQAVNAHCFKAFLNIPPAQFKLVFDSVVWAFKHTMRNVADMGLNILFKMLQNLDQHPGAAQSFYQTYFTDILMQIFSVVTDTSHTAGLPNHAIILAYMFSLVENRKITVNLGPIPDNMIFIQEYVASLLKSAFTHLSDNQVKVFVTGLFNLDENVQAFKEHLRDFLIQIREATGEDDSDLYLEEREAALAEEQSNKHQMQRNIPGMLNPHELPEDMQDE
# B6: 14-3-3epsilon (protein)
# chain: MTERENNVYKAKLAEQAERYDEMVEAMKKVASMDVELTVEERNLLSVAYKNVIGARRASWRIITSIEQKEENKGAEEKLEMIKTYRGQVEKELRDICSDILNVLEKHLIPCATSGESKVFYYKMKGDYHRYLAEFATGSDRKDAAENSLIAYKAASDIAMNDLPPTHPIRLGLALNFSVFYYEILNSPDRACRLAKAAFDDAIAELDTLSEESYKDSTLIMQLLRDNLTLWTSDMQAEEVDPNAGDGEPKEQIQDVEDQDVS
# B7: spin (protein)
# chain: MSLKHQKQSYQPLPTAAAMDNPAMIQSSGSSGSSSSEEGGSREDVANLSPLGLPTTYSSQQLMPSDTDSMEEERHRLRPHHHHHHPLGEHHHIPGIPPSAVVPSRLSSVGRSQWFTVTVLCFVNLINYMDRFTIAGVLTDVRNDFDIGNDSAGLLQTVFVISYMVCAPIFGYLGDRYSRPWIMAVGVGLWSTTTLLGSFMKQFGWFIAFRALVGIGEASYSTIAPTIISDLFVHDMRSKMLALFYFAIPVGSGLGYIVGSKTAHLANDWRWALRVTPILGIVAVFLILLIKDPVRGHSEGSHNLEATTYKQDIKALVRNRSFMLSTAGFTCVAFVAGALAWWGPSFIYLGMKMQPGNENIVQDDVAFNFGVITMLAGLLGVPLGSFLSQYLVKRYPTADPVICAFGLLVSAPLLTGACLLVNSNSVGTYALIFFGQLALNLNWAIVADILLYVVVPTRRSTAEAFQILISHALGDAGSPYLVGAISEAIMKHLHKNPSDSGLTTELRSMSQVAGSAISNATQVIAEATTSLMETARSSASQEYSDVEQFEGLQYALFSTSFVEVLGGIFFIFTACFIIKDKYNATRGLQDATAQQQQRDERGQIA
# What was measured:
# Test in all cases: MAPPIT interaction score (arbitrary units); higher = stronger binary interaction signal, active = hit call of the paper
# [1] = target: 7B2; conditions: MAPPIT configuration: N-N; pair source set: Finley_Y2H
# Procedure: (§1)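 MAPPIT in HEK293T cells: Drosophila bait and prey ORFs (from the FlyBi ORF collection) were co-transfected in quadruplicate, with two wells stimulated by erythropoietin. Interaction-dependent JAK-STAT activation was read out with a STAT-responsive firefly luciferase reporter. Positive calls use the 99th percentile of random reference set (RRS) scores within each batch […]. Batches Dvs01 and Dvs02 used the N-N configuration and Dvs04 the N-C configuration. Pairs come from FlyBi screens, CuraGen, DPiM, Finley Y2H, Lit-BM-16, Lit-BS-16 and RRS.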
# [2] = target: CG10591; conditions: MAPPIT configuration: N-N; pair source set: Curagen_low_conf
# Procedure: as §1
# [3] = target: CSN7; conditions: MAPPIT configuration: N-N; pair source set: Lit-BM-16
# Procedure: as §1
# [4] = target: PICK1; conditions: MAPPIT configuration: N-N; pair source set: screen_1
# Procedure: as §1
# [5] = target: AP-1mu; conditions: MAPPIT configuration: N-C; pair source set: screen_4
# Procedure: as §1
# [6] = target: HLH54F; conditions: MAPPIT configuration: N-N; pair source set: Curagen_low_conf
# Procedure: as §1
# [7] = target: AP-2alpha; conditions: MAPPIT configuration: N-N; pair source set: DPIM
# Procedure: as §1
# [8] = target: CG9667; conditions: MAPPIT configuration: N-N; pair source set: DPIM
# Procedure: as §1
# [9] = target: ACOX1; conditions: MAPPIT configuration: N-N; pair source set: Curagen_low_conf
# Procedure: as §1
# [10] = target: mbo; conditions: pair source set: Lit-BM-16
# Procedure: as §1
# [11] = target: 14-3-3zeta; conditions: pair source set: Lit-BM-16
# Procedure: as §1
# [12] = target: par-1; conditions: pair source set: Lit-BM-16
# Procedure: as §1
# [13] = target: yki; conditions: MAPPIT configuration: N-N; pair source set: Lit-BM-16
# Procedure: as §1
# [14] = target: CG17377; conditions: MAPPIT configuration: N-C; pair source set: screen_4
# Procedure: as §1
# [15] = target: Mst87F; conditions: MAPPIT configuration: N-N; pair source set: screen_2
# Procedure: as §1
# [16] = target: lawc; conditions: MAPPIT configuration: N-C; pair source set: screen_3
# Procedure: as §1
# 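Note: HEK293T cells with Epo stimulation, STAT-responsive firefly luciferase reporter, fold induction versus unstimulated cells divided by the larger fold induction of two negative controls lacking either bait or prey.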
binder,measurement,setting,value
B1,MAPPIT interaction score,[1],-0.195
same,MAPPIT interaction score,[2],0.0604
same,MAPPIT interaction score,[3],4.26 (active)
same,MAPPIT interaction score,[4],2.03
B2,MAPPIT interaction score,[5],1.05
same,MAPPIT interaction score,[6],-0.376
B3,MAPPIT interaction score,[7],0.508
same,MAPPIT interaction score,[8],0.00387
B4,MAPPIT interaction score,[5],0.503
B5,MAPPIT interaction score,[9],1.6
same,MAPPIT interaction score,[10]; MAPPIT configuration: N-C,1.34
same,MAPPIT interaction score,[10]; MAPPIT configuration: N-N,1.54
B6,MAPPIT interaction score,[11]; MAPPIT configuration: N-C,1.51
same,MAPPIT interaction score,[11]; MAPPIT configuration: N-N,4.99 (active)
same,MAPPIT interaction score,[12]; MAPPIT configuration: N-C,-0.702
same,MAPPIT interaction score,[12]; MAPPIT configuration: N-N,-0.144
same,MAPPIT interaction score,[13],0.198
B7,MAPPIT interaction score,[5],2.01
same,MAPPIT interaction score,[14],1.62
same,MAPPIT interaction score,[15],2.13
same,MAPPIT interaction score,[16],1.7
